This passage reports inhibition results from ChEMBL document CHEMBL1961873, “Compounds: GSK PKIS; Assays: Nanosyn kinase panel” (2012).

In the first experiment the target is Ribosomal protein S6 kinase alpha-2 (Homo sapiens) (UniProt Q15349). The note with it: at 1 µM.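 Note: value is the mean inhibition of RSK3 within GSK PKIS.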
Chain of Ribosomal protein S6 kinase alpha-2 (Homo sapiens) (Q15349 whole entry): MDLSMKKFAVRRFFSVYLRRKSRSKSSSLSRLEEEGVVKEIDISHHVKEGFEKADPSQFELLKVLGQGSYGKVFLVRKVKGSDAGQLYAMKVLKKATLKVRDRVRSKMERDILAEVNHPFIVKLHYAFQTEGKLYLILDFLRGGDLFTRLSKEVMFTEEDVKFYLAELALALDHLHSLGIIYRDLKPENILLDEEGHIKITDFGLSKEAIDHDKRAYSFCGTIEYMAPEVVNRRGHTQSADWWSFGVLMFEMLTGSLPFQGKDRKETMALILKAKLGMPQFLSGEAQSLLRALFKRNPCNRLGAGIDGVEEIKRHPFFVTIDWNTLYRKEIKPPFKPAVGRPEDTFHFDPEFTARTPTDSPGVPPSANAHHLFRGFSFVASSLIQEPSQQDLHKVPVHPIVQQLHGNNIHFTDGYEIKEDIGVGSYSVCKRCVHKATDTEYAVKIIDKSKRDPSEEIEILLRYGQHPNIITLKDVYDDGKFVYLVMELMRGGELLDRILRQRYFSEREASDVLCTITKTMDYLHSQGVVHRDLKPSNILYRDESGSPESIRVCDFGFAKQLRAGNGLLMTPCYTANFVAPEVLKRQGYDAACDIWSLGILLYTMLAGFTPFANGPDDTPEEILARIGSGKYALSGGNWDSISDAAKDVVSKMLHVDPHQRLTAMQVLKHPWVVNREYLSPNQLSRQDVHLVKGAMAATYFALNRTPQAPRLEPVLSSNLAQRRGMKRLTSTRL
For `Cc1cccc2c1NC(=O)/C2=N\Nc1ccc(S(N)(=O)=O)cc1`, the inhibition stood at 2.49%.

Consider `Clc1ccc(-c2nn3ncccc3c2-c2ccnc(Nc3ccccc3)n2)cc1`, for which the inhibition amounted to 1.37%.

For `COc1ccc(-c2cc(-c3c[nH]nc3-c3ccccn3)ccn2)cc1`, the inhibition is 4.07%.

`NS(=O)(=O)c1ccc(Nc2ncc(-c3ccccc3)o2)cc1`: the inhibition turned out to be 4.37%.

On to `c1ccc(-c2nc3n(c2-c2ccc4c(c2)OCO4)CCC3)nc1`, for which the inhibition amounted to 1.35%.

As for `N#Cc1c(NC(=O)c2ccc(F)cc2)sc2c1CCCC2`, the inhibition worked out at 1.7%.

`CC(C)COC(=O)c1ccc2c(c1)/C(=C/Nc1ccc(S(N)(=O)=O)cc1)C(=O)N2`: the inhibition was found to be 35.5%.

In the case of `Cc1ccc2c(-c3ccnc(Nc4ccccc4)n3)c(-c3ccc(F)cc3)nn2n1`, the inhibition was 2.16%.

On to `CS(=O)(=O)CCNCc1ccc(-c2ccc3ncnc(Nc4ccc(OCc5ccccc5)c(C(F)(F)F)c4)c3c2)o1`, for which the inhibition came out at 2.74%.

As to `O=C(O[C@H]1CN[C@H](C#Cc2cc3ncnc(Nc4ccc(Cc5ccccc5)cc4)c3s2)C1)N1CCOCC1`, the inhibition was determined as 3%.

As for `COc1ccc2[nH]c3c4[nH]c5ccc(OC)cc5c4c4c(c3c2c1)C(=O)NC4=O`, the inhibition came to 92.4%.

Consider `COc1ccc2c(-c3ccnc(Nc4cccc(OC(F)(F)F)c4)n3)cnn2n1`, for which the inhibition stood at 2.43%.

On to `CN1CCC(n2cnc(-c3ccc(F)cc3)c2-c2ccnc(N)n2)CC1`, for which the inhibition stood at 4.57%.

With `CN(C)CCOc1ccc(-c2nc(-c3ccncc3)c(-c3ccc4c(c3)CC/C4=N\O)[nH]2)cc1`, the inhibition worked out at 2.18%.

`COc1cc(N2CCN(C(C)C)CC2)ccc1Nc1nc(Nc2ccc(F)cc2C(N)=O)c2cc[nH]c2n1`: the inhibition was found to be 43.7%.

Regarding `CNC(=O)c1cncc(/C=C/c2ccccc2Cl)c1`, the inhibition was -1.02%.

In the case of `[O-][S+]1CCN(Cc2ccc(-c3ccc4ncnc(Nc5ccc(OCc6cccc(F)c6)c(Cl)c5)c4c3)o2)CC1`, the inhibition turned out to be 3.37%.

As for `COc1ccc(-c2nn3ncccc3c2-c2ccnc(Nc3ccc4c(c3)OCCO4)n2)cc1`, the inhibition amounted to 0.17%.

`FC(F)(F)c1cccc(-c2nn3ncccc3c2-c2ccnc(Nc3ccc4c(c3)OCCO4)n2)c1`: the inhibition stood at 2.46%.

As to `CNC(=O)c1cc(-c2ccc(F)cc2)cc(-c2ccc(S(=O)(=O)N3CCCC3)cc2)c1N`, the inhibition was determined as 2.91%.

In the case of `CNC(=O)c1cccc(C#Cc2cncnc2Nc2ccc(OCc3cccc(F)c3)c(Cl)c2)c1`, the inhibition worked out at 0.72%.

In the case of `CCOc1ccc2c(-c3ccnc(Nc4cccc(C(F)(F)F)c4)n3)cnn2n1`, the inhibition amounted to 0.76%.

Turning to `CC(C)(CO)CNC(=O)c1ccc2c(c1)/C(=N/Nc1ccc(S(N)(=O)=O)cc1)C(=O)N2`, the inhibition turned out to be 6.29%.

As for `Cc1ccc(O)cc1Nc1ccnc2cc(-c3ccccn3)ccc12`, the inhibition came to 2.66%.

In the case of `COC(=O)c1sc(-n2cnc3cc(OC)c(OC)cc32)cc1OCc1ccccc1C(F)(F)F`, the inhibition turned out to be 4.5%.

For `CC(=O)Nc1cccc(C#Cc2cncnc2Nc2ccc(OCc3cccc(F)c3)c(Cl)c2)c1`, the inhibition worked out at 0.33%.

As for `Fc1cccc(COc2ccc(Nc3ncnc4sc(-c5ccco5)cc34)cc2Cl)c1`, the inhibition is 2.48%.

With `COc1cc2ncn(-c3cc(OCc4ccccc4C(F)(F)F)c(C(=O)N(C)C)s3)c2cc1OC`, the inhibition amounted to 1.29%.

With `COc1cc2c(cc1Nc1nc(Nc3ccsc3C(N)=O)c3cc[nH]c3n1)N(C(=O)CN(C)C)CCC2(C)C`, the inhibition was determined as 34.4%.

Regarding `Nc1ncc(-c2cccc(S(N)(=O)=O)c2)c2scc(-c3ccc(F)c(Cl)c3)c12`, the inhibition was determined as 2.68%.

`O=C(Nc1n[nH]c2cc(-c3ccc(F)cc3)ccc12)C1CC1`: the inhibition is 6.96%.

As to `Cc1cccc(Nc2ncc(-c3ccccc3)o2)c1`, the inhibition is 2.67%.

In the case of `CCCN(CCS(C)(=O)=O)Cc1ccc(-c2ccc3ncnc(Nc4ccc(OCc5cccc(F)c5)c(Cl)c4)c3c2)o1`, the inhibition was found to be 1.46%.

Take `N#Cc1c(NC(=O)CN2CCOCC2)sc2c1CCCC2`: the inhibition came to 1.68%.

The target of the next experiment is Ribosomal protein S6 kinase alpha-6 (Homo sapiens) (UniProt Q9UK32). The note with it: at 0.1 µM.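 Note: reported value is the mean inhibition of RSK4, from the GSK PKIS kinase inhibitor screen.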
Chain of Ribosomal protein S6 kinase alpha-6 (Homo sapiens) (Q9UK32 whole entry): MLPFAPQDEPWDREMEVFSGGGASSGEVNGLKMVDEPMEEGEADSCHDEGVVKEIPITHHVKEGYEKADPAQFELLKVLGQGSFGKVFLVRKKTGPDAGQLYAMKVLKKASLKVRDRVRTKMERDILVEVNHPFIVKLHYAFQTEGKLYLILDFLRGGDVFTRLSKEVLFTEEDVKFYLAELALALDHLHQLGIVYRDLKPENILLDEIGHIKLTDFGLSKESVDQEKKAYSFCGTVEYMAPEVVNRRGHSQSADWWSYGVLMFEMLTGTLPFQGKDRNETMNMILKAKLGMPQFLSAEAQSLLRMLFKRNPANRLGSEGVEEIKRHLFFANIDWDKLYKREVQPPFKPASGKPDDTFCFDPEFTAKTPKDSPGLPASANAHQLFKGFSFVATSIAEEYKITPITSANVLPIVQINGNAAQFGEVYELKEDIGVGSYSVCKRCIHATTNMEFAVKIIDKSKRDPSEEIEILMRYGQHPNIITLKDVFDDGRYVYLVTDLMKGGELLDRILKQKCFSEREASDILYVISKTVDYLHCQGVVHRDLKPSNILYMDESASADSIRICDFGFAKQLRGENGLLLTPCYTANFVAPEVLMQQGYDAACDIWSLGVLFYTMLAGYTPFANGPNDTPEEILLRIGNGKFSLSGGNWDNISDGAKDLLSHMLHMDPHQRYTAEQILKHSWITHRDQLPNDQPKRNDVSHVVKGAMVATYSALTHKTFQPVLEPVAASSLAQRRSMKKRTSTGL
`Cc1cccc2c1NC(=O)/C2=N\Nc1ccc(S(N)(=O)=O)cc1`: the inhibition stood at 1.43%.

For `Clc1ccc(-c2nn3ncccc3c2-c2ccnc(Nc3ccccc3)n2)cc1`, the inhibition was found to be 0.64%.

In the case of `COc1ccc(-c2cc(-c3c[nH]nc3-c3ccccn3)ccn2)cc1`, the inhibition turned out to be 1.53%.

Turning to `NS(=O)(=O)c1ccc(Nc2ncc(-c3ccccc3)o2)cc1`, the inhibition amounted to 1.15%.

As for `c1ccc(-c2nc3n(c2-c2ccc4c(c2)OCO4)CCC3)nc1`, the inhibition is 1.28%.

As for `N#Cc1c(NC(=O)c2ccc(F)cc2)sc2c1CCCC2`, the inhibition is -0.96%.

For the compound `CC(C)COC(=O)c1ccc2c(c1)/C(=C/Nc1ccc(S(N)(=O)=O)cc1)C(=O)N2`, the inhibition turned out to be 4.96%.

Regarding `Cc1ccc2c(-c3ccnc(Nc4ccccc4)n3)c(-c3ccc(F)cc3)nn2n1`, the inhibition was 0.84%.

Regarding `CS(=O)(=O)CCNCc1ccc(-c2ccc3ncnc(Nc4ccc(OCc5ccccc5)c(C(F)(F)F)c4)c3c2)o1`, the inhibition came to 0.89%.

On to `O=C(O[C@H]1CN[C@H](C#Cc2cc3ncnc(Nc4ccc(Cc5ccccc5)cc4)c3s2)C1)N1CCOCC1`, for which the inhibition came out at 1.78%.

Regarding `COc1ccc2[nH]c3c4[nH]c5ccc(OC)cc5c4c4c(c3c2c1)C(=O)NC4=O`, the inhibition amounted to 58.2%.

For the compound `COc1ccc2c(-c3ccnc(Nc4cccc(OC(F)(F)F)c4)n3)cnn2n1`, the inhibition was 1.53%.

With `CN1CCC(n2cnc(-c3ccc(F)cc3)c2-c2ccnc(N)n2)CC1`, the inhibition is 1.08%.

As for `CN(C)CCOc1ccc(-c2nc(-c3ccncc3)c(-c3ccc4c(c3)CC/C4=N\O)[nH]2)cc1`, the inhibition was determined as 0.86%.

`COc1cc(N2CCN(C(C)C)CC2)ccc1Nc1nc(Nc2ccc(F)cc2C(N)=O)c2cc[nH]c2n1`: the inhibition amounted to 14.5%.

For `CNC(=O)c1cncc(/C=C/c2ccccc2Cl)c1`, the inhibition is 0.95%.

Turning to `[O-][S+]1CCN(Cc2ccc(-c3ccc4ncnc(Nc5ccc(OCc6cccc(F)c6)c(Cl)c5)c4c3)o2)CC1`, the inhibition was determined as 1.65%.

In the case of `COc1ccc(-c2nn3ncccc3c2-c2ccnc(Nc3ccc4c(c3)OCCO4)n2)cc1`, the inhibition came to 0.7%.

Regarding `FC(F)(F)c1cccc(-c2nn3ncccc3c2-c2ccnc(Nc3ccc4c(c3)OCCO4)n2)c1`, the inhibition amounted to 1.4%.

Take `CNC(=O)c1cc(-c2ccc(F)cc2)cc(-c2ccc(S(=O)(=O)N3CCCC3)cc2)c1N`: the inhibition was 0.1%.

Take `CNC(=O)c1cccc(C#Cc2cncnc2Nc2ccc(OCc3cccc(F)c3)c(Cl)c2)c1`: the inhibition is -0.53%.

Turning to `CCOc1ccc2c(-c3ccnc(Nc4cccc(C(F)(F)F)c4)n3)cnn2n1`, the inhibition was -0.47%.

For the compound `CC(C)(CO)CNC(=O)c1ccc2c(c1)/C(=N/Nc1ccc(S(N)(=O)=O)cc1)C(=O)N2`, the inhibition is 1.62%.

For `Cc1ccc(O)cc1Nc1ccnc2cc(-c3ccccn3)ccc12`, the inhibition was 0.21%.

In the case of `COC(=O)c1sc(-n2cnc3cc(OC)c(OC)cc32)cc1OCc1ccccc1C(F)(F)F`, the inhibition was 1.2%.

For the compound `CC(=O)Nc1cccc(C#Cc2cncnc2Nc2ccc(OCc3cccc(F)c3)c(Cl)c2)c1`, the inhibition amounted to 0.92%.

For the compound `Fc1cccc(COc2ccc(Nc3ncnc4sc(-c5ccco5)cc34)cc2Cl)c1`, the inhibition was 1.33%.

In the case of `COc1cc2ncn(-c3cc(OCc4ccccc4C(F)(F)F)c(C(=O)N(C)C)s3)c2cc1OC`, the inhibition is -0.29%.

Turning to `COc1cc2c(cc1Nc1nc(Nc3ccsc3C(N)=O)c3cc[nH]c3n1)N(C(=O)CN(C)C)CCC2(C)C`, the inhibition turned out to be 11.5%.

Consider `Nc1ncc(-c2cccc(S(N)(=O)=O)c2)c2scc(-c3ccc(F)c(Cl)c3)c12`, for which the inhibition stood at 2.34%.

Turning to `O=C(Nc1n[nH]c2cc(-c3ccc(F)cc3)ccc12)C1CC1`, the inhibition was 1.52%.

Take `Cc1cccc(Nc2ncc(-c3ccccc3)o2)c1`: the inhibition is 1.32%.

Turning to `CCCN(CCS(C)(=O)=O)Cc1ccc(-c2ccc3ncnc(Nc4ccc(OCc5cccc(F)c5)c(Cl)c4)c3c2)o1`, the inhibition came out at 1.43%.

With `N#Cc1c(NC(=O)CN2CCOCC2)sc2c1CCCC2`, the inhibition was determined as 1.4%.

As usually defined, the inhibition is the drop in the measured response relative to a control, in per cent.
